In the library only some 1.7% were active in any assay of this set; here they are far more common.
GLP-1R agonist = agonists of human GLP-1 receptor | P43220 | HEK293 GLP-1R CRE-luciferase, luminescence, 4-6 h; cells express a hypersensitive GLP-1R form | Potency, µM (titrated, usually from 45.6 µM), usual class: activators | 380,000 compounds, 0.007% hits
GLP-1R inv ag = acts as inverse agonist at human GLP-1 receptor; P43220; HEK293 GLP-1R CRE-luciferase, luminescence, 24 h; GLP-1R form is constitutively active; Potency, µM (highest dose often 38.3 µM), actives largely listed as inhibitors; 410,000 compounds, 1.6% hits; further: nearly all actives have a fitted effect of over 55% in size
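Inverse agonism was detected as reduced cAMP-driven luciferase luminescence after 24 h compound treatment. The cells were HEK293 clones expressing constitutively active human GLP-1R with the reporter. Reporter-only and GPR119 cell lines served as counterscreen controls.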
HEK293 tox = cytotoxicity in counter-screen for GLP-1R inverse agonists; HEK293 cAMP-luciferase reporter cells, luminescence, 24 h; Potency, µM (titrated, usually from 38.3 µM), actives largely listed as inhibitors; 410,000 compounds, 0.13% hits;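 further: loss of luciferase light is scored as toxicity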
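1536-well qHTS counterscreen of the MLSMR; 200 cells/uL, 12 h pre-incubation, 23 nL cpd, 24 h at 37 deg C 5% CO2, luciferase detection reagent, 12 min RT, luminescence. Inhibition = undesired.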
PTHR1 agonist = agonists of human PTHR1 parathyroid hormone receptor. HEK293 GP2 PTHR1 cells, GloSensor cAMP luminescence, 1 h. Potency, µM (top dose mostly 115 µM), hits mostly activators. 410,000 compounds, 0.075% hits; further: nearly all actives have a fitted effect of over 55% in size
Target sequence (Q03431 whole entry, looked up): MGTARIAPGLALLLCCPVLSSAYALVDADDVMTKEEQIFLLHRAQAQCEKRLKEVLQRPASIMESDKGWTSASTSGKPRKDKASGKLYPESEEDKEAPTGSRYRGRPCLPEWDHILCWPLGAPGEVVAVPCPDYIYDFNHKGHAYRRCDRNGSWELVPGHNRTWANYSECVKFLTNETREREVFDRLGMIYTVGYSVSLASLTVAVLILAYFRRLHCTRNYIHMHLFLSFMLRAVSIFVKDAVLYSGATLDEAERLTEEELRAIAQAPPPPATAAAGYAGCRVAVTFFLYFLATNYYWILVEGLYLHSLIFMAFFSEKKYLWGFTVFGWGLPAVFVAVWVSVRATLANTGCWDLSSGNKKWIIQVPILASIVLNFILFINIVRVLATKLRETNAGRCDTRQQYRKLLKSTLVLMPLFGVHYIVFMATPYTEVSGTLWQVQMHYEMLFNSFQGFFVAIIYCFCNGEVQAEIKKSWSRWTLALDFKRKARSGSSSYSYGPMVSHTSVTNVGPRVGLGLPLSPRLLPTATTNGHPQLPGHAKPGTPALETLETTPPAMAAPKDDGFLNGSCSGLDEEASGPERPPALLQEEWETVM
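HEK-293-derived GP2 cells expressing PTHR1 and a GloSensor cAMP reporter, 3,000/well, plated overnight, given luciferin plus IBMX (each 0.5 mM as added) for 1 h at 37 °C, then compound for 1 h at 37 °C. Luminescence was read after 15 min at room temperature.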
Hits are given with their value; - = inactive; ? = inconclusive; . = not tested or not shown. The call rests on the fitted dose curve; in most records, active means well fitted curve in the direction sought with a large enough effect; inconclusive means small, poorly fitted or top-dose-only effect, or another doubt; inactive means no such curve, though single readings can be large; an effect the other way counts as inactive or inconclusive.

SMILES | GLP-1R agonist | GLP-1R inv ag | HEK293 tox | PTHR1 agonist
Cc1onc(-c2ccccc2)c1C(=O)Nc1cccc(OC(C)C)c1 | - | 11.2µM | - | -
COc1ccc2c(c1)c1nc3ccccc3nc1n2CCn1c(=O)oc2ccccc21 | - | - | - | 0.398µM
CCOC(=O)c1ccccc1NC(=O)CCc1nc(-c2ccc(C)cc2)no1 | . | - | - | -
O=C(c1ccco1)N1c2ccccc2Sc2ccccc21 | - | ? | - | -
CC1(C)OC(c2ccccc2)=C/C(=C/C=N/NC(=O)c2ccncc2)O1 | - | - | ? | -
CC(C)Oc1ccccc1C1CC(=O)Nc2cc3c(cc21)OCCO3 (configuration not stated) | ? | - | ? | -
CN=C(Nc1cc(Cl)ccc1Cl)SC1CC(=O)N(c2ccc(C(=O)OC)cc2)C1=O (configuration not stated) | - | 3.98µM | - | -
CN(CC(=O)NC1CCN(Cc2ccccc2)CC1)S(=O)(=O)c1ccc(Br)s1 | - | - | - | -
Cc1ccc(CC#N)c(-c2c(CC#N)ccc(C)c2C)c1C | - | ? | - | -
Cc1cc2ccccc2n1CCNC(=O)c1ccccc1F | - | - | - | -
CC1S/C(=N\N=C\c2cccc([N+](=O)[O-])c2)N(C(C)(C)C)C1=O (configuration not stated) | - | 3.5µM | - | -
Cc1ccccc1OCC(O)CN1CCN(CC(O)COc2ccccc2C)CC1 (configuration not stated) | - | 8.91µM | - | -
COc1ccccc1CNC(=O)c1cc2cccc3c2n1CC(C)S3 (configuration not stated) | . | ? | - | -
Cc1cccc(OCCCCn2c(C3CC(=O)N(c4ccc(C)cc4C)C3)nc3ccccc32)c1 (configuration not stated) | . | 13µM | - | -
CC1CCC(N(C)C(=O)CN2C(=O)NC(c3ccccc3)(c3ccccc3)C2=O)CC1 (configuration not stated) | - | 10µM | - | -
Cc1c(C(=O)Nc2ccccc2)sc2nc(-c3cc4cc(Cl)ccc4oc3=O)[nH]c(=O)c12 | . | - | - | -
CN(C)c1ccc(CN(Cc2ccco2)C(=O)c2ccco2)cc1 | - | 11.2µM | - | -
Cc1ccc(-c2c3c(=O)n(C)c(=O)n(C)c3c3n2-c2ccccc2NC3c2ccc(C)cc2O)cc1 (configuration not stated) | . | 10µM | - | -
O=C(Nc1ccc(F)c(Cl)c1)C1Cc2ccccc2CN1S(=O)(=O)c1ccc(F)cc1 (configuration not stated) | . | 10µM | - | -
Cc1onc(-c2c(F)cccc2Cl)c1C(=O)NC1C(=O)N2C1SC(C)(C)C2C(=O)O (configuration not stated) | - | . | . | .
CC(C)c1cc(-c2cc(C(=O)NCc3ccccc3)on2)nc(NC2CCCC2)n1 | - | - | - | -
O=C(NCC1CCCO1)C(c1cccs1)N(Cc1ccccc1Cl)C(=O)c1ccc(-c2ccccc2)[nH]1 (configuration not stated) | - | 2.5µM | - | -
O=C(NCC12CC3CC(CC(C3)C1)C2)c1nn2c(c1Cl)NC(c1ccco1)CC2C(F)(F)F (configuration not stated) | - | 4µM | - | -
Cc1ccccc1C(=O)N1CCC(C(=O)Nc2ccc(S(=O)(=O)N3CCCCC3)cc2)CC1 | - | ? | - | -
COc1ccc(C(C)(C)C)cc1NC(=O)Cn1cnnn1 | - | - | - | -
SMILES | GLP-1R agonist | GLP-1R inv ag | HEK293 tox | PTHR1 agonist
CC[C@@]12C(=O)N(c3cccc(Br)c3)C(=O)N1[C@H](c1ccc(F)cc1)[C@@H]1C(=O)N(C3CCCCC3)C(=O)[C@@H]12 | - | 8.9µM | - | -
CCOc1cccc(/C=N/NC(=S)Nc2cc(S(=O)(=O)N3CCOCC3)ccc2N2CCOCC2)c1O | - | 5µM | - | -
OCOCCCn1c(C2CCCN2c2nc(-c3ccc(F)cc3)cs2)nc2cc(Cl)c(N3CCCCC3)cc21 (configuration not stated) | - | 7.9µM | - | -
C#CCn1cc[n+](CC(=O)N(C)C)c1 | - | - | - | -
O=C(c1cccs1)N1N=C(c2ccccc2)CC1c1ccccc1O (configuration not stated) | - | 8.91µM | - | -
COc1ccc(CNC(=O)Cc2coc3ccc(C)cc23)cc1 | . | ? | - | -
COc1ccccc1C(=O)Nc1ccc2c(c1)nc(CCNC(=O)c1ccccc1)n2C | - | ? | 10µM | -
CSC(=Nc1ccccc1)N=C(SCc1ccccc1)N(C)C | - | 3.5µM | 5.6µM | -
COc1ccc(C(=O)NN/C(C)=C/C(=O)C(F)(F)C(F)(F)C(F)(F)F)cc1 | - | 5.01µM | - | -
COC(=O)c1sc(S(=O)(=O)N2CCN(c3ccccc3F)CC2)c(C(=O)OC)c1C | - | 11.2µM | ? | -
CC(=O)Nc1ccc(S(=O)(=O)N2CCC3(CC2)OCCO3)cc1 | - | - | - | -
O=S1(=O)c2ccc(Br)cc2N2CCC[C@H]2CN1Cc1ccccc1 | - | 4µM | ? | -
C/C=C/c1ccc(OCC(O)CN2CCCCC2CC)c(OC)c1 (configuration not stated) | - | 12.6µM | - | -
CCn1c2ccccc2c2cc(CN3CCN(Cc4ccc(OC)c(OC)c4)CC3)ccc21 | . | ? | - | -
Cc1ccc(OCC(=O)NC2CCCC(C)C2C)c([N+](=O)[O-])n1 (configuration not stated) | ? | - | - | -
CC(C)(C)c1ccc(OCCn2cc(C(=O)c3ccco3)c3ccccc32)cc1 | . | 7.94µM | - | -
OCc1ccnc2c(O)cccc12 | - | 8.91µM | ? | -
COCCN(C(=O)CSc1nnc(-c2ccc(C)cc2)n1N)c1c(N)n(Cc2ccccc2)c(=O)[nH]c1=O | - | - | - | -
O=C1NN=C(c2ccc(Cl)cc2)CC1c1cccc(Cl)c1 (configuration not stated) | - | ? | - | -
CC(C)Oc1ccc(C(=O)NC2CCCCC2)cc1 | - | - | - | -
COc1ccc(C(=O)Oc2c(OC)cc(C(=S)N3CCOCC3)cc2OC)cc1OC | - | - | - | -
CCOc1ccc(-c2[nH]ncc2Oc2ccccc2OC)c(O)c1 | - | 8.91µM | ? | -
CN(C(=O)c1ccncc1)C1CCCCC1 | - | - | - | -
Cc1cc2cc(CCNC(=O)C(=O)c3c[nH]c4ccccc34)c(=O)[nH]c2cc1C | - | 10µM | - | -
C[C@@H]1CCCCO[C@H](CN(C)Cc2ccc3c(c2)OCO3)[C@H](C)CN([C@@H](C)CO)C(=O)c2cc(NC(=O)c3ccccc3)ccc2O1 | - | ? | - | -
CC1(C)CC(NC(=O)N2c3ccccc3Sc3ccccc32)CC(C)(C)N1 | - | 5.01µM | ? | -
O=C(/C=C/c1ccc2c(c1)OCO2)Nc1cccnc1 | - | 10µM | - | -
COc1ccc(-n2cc(CNCCc3nc(C)cc(C)n3)c(-c3ccccc3Cl)n2)cc1 | - | 10µM | ? | -
Cc1ccc(OCc2cc(C(=O)N3CCC(C(O)C(C)C)CC3)no2)cc1C (configuration not stated) | - | 11.2µM | - | -
COC(=O)c1ccc(OCC(=O)Nc2nn(-c3ccccc3)nc2C(N)=O)cc1 | - | - | - | ?

Source: PubChem BioAssay (National Center for Advancing Translational Sciences (NCATS))
